Assay [1] in a line: qHTS assay to identify aromatase inhibitors - cell viability counter screen (AID 743084).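 Also: cells stimulated with testosterone during compound exposure; nearly all actives have a fitted effect of over 55% in size.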 Conditions: MCF-7 aro ERE viability, CellTiter-Fluor, 24 h; series mostly up to 70.3 µM.
Assay [2] in a line: qHTS assay to identify small molecule that activate the aryl hydrocarbon receptor (AhR) signaling pathway - cell viability counter screen (AID 743086). Also: nearly all actives have a fitted effect of over 45% in size. Also: potency is read from the fitted curve at half-maximal effect. Conditions: HepG2-AhR-luc viability, CellTiter-Fluor, 24 h; series mostly up to 70.3 µM. Summed up:
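Cytotoxicity counter screen: CellTiter-Fluor signal (30 min, 37 C) in 4000 HepG2 cells/well carrying the DRE-luciferase reporter, following 24 h compound exposure at 37 C.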

The target of assay [3] is Peroxisome proliferator-activated receptor gamma (Homo sapiens) (UniProt P37231). The assay is described as follows: qHTS assay to identify small molecule agonists of the peroxisome proliferator-activated receptor gamma (PPARg) signaling pathway (AID 743094; active = well fitted activation curve with a large enough effect in the signal ratio in the repeat runs, not every such curve was filed as active; the % refers to the signal ratio). The following applies: HEK293H PPARg-UAS-bla, beta-lactamase FRET ratio, 17 h; series mostly up to 57 µM. Summed up:
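Following 5 h plating at 37C, PPARg-bla HEK293H cells receive compound or DMSO for 17 h; fluorescence intensity is recorded after LiveBLAzer B/G loading for 1 h at room temperature.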

Assay [4] has the same target. Kind of assay: qHTS assay to identify small molecule antagonists of the peroxisome proliferator-activated receptor gamma (PPARg) signaling pathway (AID 743191; calls by dose curve; also: nearly all actives have a fitted effect of over 30% in size). Conditions: HEK293H PPARg-UAS-bla, beta-lactamase ratio, antagonist, 17 h; series mostly up to 62.6 µM. The method, boiled down:
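Beta-lactamase reporter under UAS control in HEK293H PPARg-bla cells; compound treatment 17 h at 37C. Read-out: fluorescence intensity after 1 h room-temperature incubation with LiveBLAzer B/G FRET substrate.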

Assay [5] in a line: qHTS assay to identify small molecule antagonists of the peroxisome proliferator-activated receptor gamma (PPARg) signaling pathway - cell viability counter screen (AID 743194). Also: nearly all actives have a fitted effect of over 55% in size. Also: potency is read from the fitted curve at half-maximal effect. The following applies: PPARg-bla HEK293H viability, CellTiter-Glo luminescence, 17 h, co-treated with 50 nM rosiglitazone; series mostly up to 62.6 µM. The method, boiled down:
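Viability was measured as CellTiter-Glo luminescence in GeneBLAzer PPARg UAS-bla HEK293H cells. These cells had been exposed 17 h at 37 C to compounds together with rosiglitazone at 50 nM final, with the beta-lactamase readout taken in the same wells.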

A short description of assay [6]: qHTS assay for small molecule agonists of the antioxidant response element (ARE) signaling pathway - cell viability counter screen (AID 743203; calls by dose curve; also: nearly all actives have a fitted effect of over 55% in size; also: potency is read from the fitted curve at half-maximal effect). The following applies: ARE-bla HepG2 viability, CellTiter-Glo luminescence, 16 h; series mostly up to 73.3 µM. Summed up: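 Compounds in DMSO were pinned onto ARE-bla HepG2 cells plated 5 hrs earlier at 2,000 cells/well. Sixteen hours later at 37C/5% CO2, CellTiter-Glo was added and luminescence measured after 30 min at room temperature.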

A short description of assay [7]: qHTS assay for small molecule activators of the heat shock response signaling pathway - cell viability counter screen (AID 743209). Also: nearly all actives have a fitted effect of over 50% in size. Also: potency is read from the fitted curve at half-maximal effect. The following applies: HSE-bla HeLa viability, CellTiter-Glo luminescence, 5 h; series mostly up to 62.6 µM. Summed up: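 Counter screen for cytotoxicity in HeLa HSE-bla reporter cells. Treatment was 5 h at 37 C; viability was detected by luminescent ATP assay (CellTiter-Glo) in the same wells as the beta-lactamase read.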

The nature of assay [8]: qHTS assay for small molecule activators of the heat shock response signaling pathway (AID 743210; active = well fitted activation curve with a large enough effect in the signal ratio in the repeat runs, with a control signal flat, not every such curve was filed as active; the % refers to the signal ratio;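 also: HeLa cells with beta-lactamase reporter driven by heat shock elements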). Conditions: HeLa HSE-bla reporter, beta-lactamase ratio, 5 h; series mostly up to 62.6 µM. Summed up: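 HeLa HSE-bla cells, overnight plating; cpd in DMSO 5 h, 37 C; LiveBLAzer B/G FRET substrate 2.5 h RT; fluorescence intensity read.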
The nature of assay [9]: qHTS assay for small molecule agonists of the antioxidant response element (ARE) signaling pathway (AID 743202; active = well fitted activation curve with a large enough effect in the signal ratio in the repeat runs, not every such curve was filed as active; the % refers to the signal ratio; also: potency is read from the fitted curve at half-maximal effect). Conditions: HepG2 ARE-bla reporter, beta-lactamase FRET, 16 h; series mostly up to 73.3 µM. The method, boiled down: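 Quantitative high-throughput format in HepG2 cells bearing an integrated ARE-beta-lactamase reporter. Compound exposure lasted 16 h at 37 C, and fluorescence was read 2 h after adding LiveBLAzer B/G substrate at room temperature.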

The target of assay [10] is Aryl hydrocarbon receptor (Homo sapiens) (UniProt P35869). The assay is described as follows: qHTS assay to identify small molecule that activate the aryl hydrocarbon receptor (AhR) signaling pathway (AID 743085). Also: nearly all actives have a fitted effect of over 15% in size. Also: potency is read from the fitted curve at half-maximal effect.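 As to activation: HG2L7.5c1 human HepG2 liver cells with stably integrated DRE-driven firefly reporter.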 The following applies: HepG2 AhR-luc (HG2L7.5c1), luciferase, 24 h; series mostly up to 70.3 µM. The method, boiled down: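 Luminescence (ONE-Glo) from a dioxin-responsive-element luciferase reporter in HG2L7.5c1 HepG2 cells after 24 hr compound exposure at 37C; viability measured by CellTiter-Fluor fluorescence beforehand.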
Sequence of Aryl hydrocarbon receptor (Homo sapiens) (P35869 whole entry, looked up): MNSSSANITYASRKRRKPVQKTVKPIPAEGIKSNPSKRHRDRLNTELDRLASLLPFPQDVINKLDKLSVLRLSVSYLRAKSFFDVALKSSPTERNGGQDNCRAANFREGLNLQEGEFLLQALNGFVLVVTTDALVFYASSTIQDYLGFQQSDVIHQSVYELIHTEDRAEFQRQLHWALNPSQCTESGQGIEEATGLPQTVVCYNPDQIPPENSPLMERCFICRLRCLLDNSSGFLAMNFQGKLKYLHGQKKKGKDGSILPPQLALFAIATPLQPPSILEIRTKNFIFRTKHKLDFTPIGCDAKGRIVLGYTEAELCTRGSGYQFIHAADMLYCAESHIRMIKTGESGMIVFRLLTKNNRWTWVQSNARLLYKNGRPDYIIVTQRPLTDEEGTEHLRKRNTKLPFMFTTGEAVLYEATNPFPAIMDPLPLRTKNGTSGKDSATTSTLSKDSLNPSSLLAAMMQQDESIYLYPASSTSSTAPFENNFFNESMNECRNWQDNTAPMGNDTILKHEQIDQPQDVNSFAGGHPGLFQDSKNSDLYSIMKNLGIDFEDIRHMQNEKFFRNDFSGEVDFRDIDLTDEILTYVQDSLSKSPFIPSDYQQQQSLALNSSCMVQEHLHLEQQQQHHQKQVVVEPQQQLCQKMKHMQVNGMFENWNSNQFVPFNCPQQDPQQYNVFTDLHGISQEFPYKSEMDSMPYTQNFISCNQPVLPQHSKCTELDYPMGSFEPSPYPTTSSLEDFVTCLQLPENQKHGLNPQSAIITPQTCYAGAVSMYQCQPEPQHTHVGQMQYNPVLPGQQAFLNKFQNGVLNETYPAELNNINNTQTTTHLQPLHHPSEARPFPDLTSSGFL

Where “and” joins values, the source holds several entries; their conditions need not be identical. Identical values can stand only once. Inconclusive results are not listed. Calls of active or inactive are those of the source. Unless noted, calls follow the shape of the dose curve; as a rule, active = well fitted curve in the direction sought with a large enough effect in the repeat runs; inconclusive = weak or mixed curves; inactive = no such curve, though single readings can be large; an effect the other way counts as inactive or inconclusive.

Sequence of Peroxisome proliferator-activated receptor gamma (Homo sapiens) (P37231 whole entry, looked up): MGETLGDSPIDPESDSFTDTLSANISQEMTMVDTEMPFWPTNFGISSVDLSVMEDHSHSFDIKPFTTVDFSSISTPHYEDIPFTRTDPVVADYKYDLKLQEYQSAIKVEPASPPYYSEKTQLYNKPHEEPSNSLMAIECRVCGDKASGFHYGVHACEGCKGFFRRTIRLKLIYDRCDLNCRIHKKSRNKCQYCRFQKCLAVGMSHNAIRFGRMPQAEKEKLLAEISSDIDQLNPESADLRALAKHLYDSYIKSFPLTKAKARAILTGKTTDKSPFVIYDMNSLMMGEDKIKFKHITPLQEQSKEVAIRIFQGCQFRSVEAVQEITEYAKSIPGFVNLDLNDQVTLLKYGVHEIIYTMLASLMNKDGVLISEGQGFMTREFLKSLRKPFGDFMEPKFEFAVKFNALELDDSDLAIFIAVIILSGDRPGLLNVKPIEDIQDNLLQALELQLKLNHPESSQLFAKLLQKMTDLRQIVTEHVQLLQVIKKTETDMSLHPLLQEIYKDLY

In the case of `O=C(c1ccccc1)c1cc(Cl)ccc1O`, the Potency entry in assay [1], in [2], in assay [3], in assay [4], in [5] and in assay [6] was “inactive” in each case. Also, the Potency result in assay [7] and in assay [8] was “inactive” each time.
As for `C[C@]12CC[C@H]3C(=CCc4cc(O)ccc43)[C@@H]1CCC2=O`, the Potency result in assay [1], in assay [2], in [3], in assay [6] and in [8] was “inactive” each time.
Consider `NC(=O)C(=O)N/N=C/c1ccc([N+](=O)[O-])o1`, for which the Potency result in [2], in assay [3], in assay [5] and in [6] was “inactive” in each case. The Potency in assay [9] is 29.8 µM (active).
For the compound `CCC1(c2cnc[nH]2)Cc2ccccc2C1`, the Potency result in [6] and in assay [7] was “inactive” throughout.
In the case of `CC(C)(C)c1cc(/C=C2\SC(=N)NC2=O)cc(C(C)(C)C)c1O`, in [10], the Potency result is “inactive”. Also, the Potency in [5] is 43.6 µM (active); in [6], 24.3 µM (active); in [7] it was 43.6 µM (active).
In the case of `Cc1ccc(-n2[nH]c(C)c(N=Nc3cccc(-c4cccc(C(=O)O)c4)c3O)c2=O)cc1C`, in assay [5], the Potency is 2.37 µM (active). For the same compound, the Potency entry in assay [6] and in assay [7] was “inactive” throughout.
For `COc1cc(C(C)C)c2c(c1)S(=O)(=O)N(COc1cc(=O)n3cccc(OCCN4CCCCC4)c3n1)C2=O`, the Potency result in [10], in assay [3], in assay [6], in [7] and in assay [8] was “inactive” each time.
On to `O=C(Nc1ccc(Cl)cc1)Nc1ccc(Cl)c(C(F)(F)F)c1`, for which the Potency entry in [10] and in assay [3] was “inactive” in each case. Further, the Potency was 8.41 µM (active) in [5], 16.8 µM (active) in assay [6] and 9.44 µM (active) in [7].
Take `COC(=O)[C@]1(C)CCC[C@@]2(C)[C@H]1CC=C1C=C(C(C)C)CC[C@@H]12`: the Potency result in assay [2] and in assay [6] was “inactive” in each case. The Potency in [5] is 54.9 µM (active); in assay [9], 61.1 µM (active).
As to `Cc1ccc(CCn2c3c(c4cc(Cl)ccc42)CN(C)CC3)cn1`, the Potency result in [6], in assay [7] and in [8] was “inactive” in each case.
Regarding `O=C(Oc1ccccc1)c1cccc(C(=O)Oc2ccccc2)c1`, the Potency entry in assay [2] and in assay [7] was “inactive” in each case.
As to `O=C1Nc2ccc(Cl)cc2[C@@](C#CC2CC2)(C(F)(F)F)O1`, the Potency entry in assay [2], in assay [3] and in assay [6] was “inactive” throughout. The Potency in [9] was 13.3 µM (active); in assay [7], 5.31 µM (active).
On to `CCCCCCC(C)OC(=O)COc1nc(F)c(Cl)c(N)c1Cl` (stereo unspecified), for which the Potency result in assay [2], in [9] and in [6] was “inactive” throughout.
Regarding `CNCC[C@H](Oc1cccc2ccccc12)c1cccs1`, the figures for the Potency in [10], in [6] and in assay [7] were 11.9 µM (active), 6.68 µM (active) and 29.8 µM (active), respectively. The Potency entry in assay [2] is “inactive”.
Turning to `Nc1ccc2cc3ccc(N)cc3nc2c1`, the Potency in [10] is 11.9 µM (active) and 6.11 µM (active); in [6], 24.3 µM (active) and 29.8 µM (active); in [7], 43.6 µM (active). Also, the Potency entry in assay [8] was “inactive”.
Turning to `CCC(C)(C)c1cc(O)c(C(C)(C)CC)cc1O`, the Potency entry in assay [10] and in assay [2] was “inactive” each time. The Potency in assay [6] was 54.5 µM (active); in assay [7], 38.9 µM (active).
On to `CN(C)c1ccc(N=NS(=O)(=O)O)cc1`, for which the Potency in assay [10] is 14.5 µM (active); in [9], 8.63 µM (active). Besides, the Potency entry in assay [6] and in assay [7] was “inactive” in each case.
Regarding `CC(C)c1cccc(C(C)C)c1N1C(=O)c2ccc(O)cc2C1=O`, the Potency entry in assay [10], in assay [3] and in assay [7] was “inactive” each time.
Consider `COC(=O)C1=C(C)NC(C)=C(C(=O)OCCCN2CCC(c3ccccc3)(c3ccccc3)CC2)C1c1cccc([N+](=O)[O-])c1` (stereo unspecified), for which the Potency in assay [2] is 29.8 µM (active); in assay [5], 33.5 µM (active). In addition, in [7], the Potency result was “inactive”.
Turning to `CN(C)CCOC(c1ccccc1)c1ccccc1` (tested in a mixture with another compound), the Potency entry in assay [2], in assay [5], in assay [9], in [6] and in assay [7] was “inactive” throughout.
As to `CCCCCCCCCC(=O)N(C)C`, the Potency result in assay [2], in [6], in [7] and in [8] was “inactive” throughout.
For `CCCCCCCCCCOCC(O)CN` (stereo unspecified), the Potency result in assay [2] and in [4] was “inactive” in each case.
Regarding `NC1(c2ccc(-c3nc4ccn5c(=O)[nH]nc5c4cc3-c3ccccc3)cc2)CCC1`, the Potency in [5] is 4.22 µM (active). The Potency result in assay [7] and in assay [8] was “inactive” throughout.
`O=C(Nc1ccc(Cl)c(Cl)c1)c1cc(Cl)cc(Cl)c1O`: the Potency in assay [10] is 0.109 µM (active); in assay [5], 0.49 µM (active); in assay [6] it was 24.3 µM (active). For the same compound, in assay [2], the Potency result was “inactive”.
Regarding `C=CC(=O)OCCC#N`, the Potency result in assay [10], in [2] and in assay [6] was “inactive” throughout. The Potency in assay [9] is 34.6 µM (active).
`O=C1OC(=O)c2cccc3cccc1c23`: the Potency result in assay [2], in assay [3], in assay [4], in [5], in assay [6] and in [7] was “inactive” throughout. In addition, the Potency entry in [8] is “inactive”.
In the case of `CCCCCCOc1ccc(O)cc1`, the Potency result in [2], in [6], in assay [7] and in assay [8] was “inactive” in each case. Moreover, the Potency in assay [9] is 27.3 µM (active).
In the case of `CC1CCCCN1CCCOC(=O)c1ccc(OC2CCCCC2)cc1` (stereo unspecified), the Potency entry in [6], in assay [7] and in assay [8] was “inactive” throughout.
With `O=C(NO)c1ccccc1`, the Potency result in assay [10], in assay [2], in assay [7] and in assay [8] was “inactive” throughout.
In the case of `CC1=C(/C=C/C(C)=C/C=C/C(C)=C\C=O)C(C)(C)CCC1`, the Potency entry in [10], in [2] and in assay [5] was “inactive” throughout. Further, the Potency in assay [6] is 51.6 µM (active).
In the case of `CC(CN(C)C)CN1c2ccccc2CCc2ccccc21` (stereo unspecified), the Potency result in assay [10], in assay [2], in assay [9], in [6], in [7] and in [8] was “inactive” in each case.
Take `CC(C)(c1cc(Br)c(O)c(Br)c1)c1cc(Br)c(O)c(Br)c1`: the Potency result in assay [2] was “inactive”. For the same compound, the Potency in assay [5] was 54.8 µM (active) and 43.5 µM (active) and 46.3 µM (active); in assay [9], 23 µM (active); in assay [6], 60.9 µM (active) and 57.9 µM (active).
As to `CC(C(O)c1ccccc1)N(C)CCOC(c1ccccc1)c1ccccc1` (stereo unspecified), the Potency result in assay [10], in [2], in assay [4], in assay [5] and in [8] was “inactive” in each case.

(Values after PubChem BioAssay (Tox21).)
